Source: PubChem BioAssay
NS1 function inh = influenza NS1 inhibition; Potency, µM (top dose mostly 46.1 µM), without a hit: at the top dose activity, positive = more growth; hit rate 0.4% among 270,000; further: potency means the concentration at half of the fitted maximal effect; actives are rising curves; nearly all actives have a fitted effect of over 50% in size
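A cell-based growth assay was used: compounds that relieve NS1-induced slow growth of budding yeast raise OD600. Assay medium was yeast nitrogen base with ammonium sulphate and -URA supplement, pH 6.0, with 2% galactose.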
Pf growth 96h = P. falciparum growth inhibition at 96 hour, primary screen for plastid delayed-death inhibitors; P. falciparum luciferase reporter growth, 96 h; Potency, µM (highest dose often 28.7 µM), inactives show at the top dose activity change, negative = inhibition, actives largely listed as inhibitors; hit rate 6.9% among 320,000; AID 504834; active means well fitted inhibition curve with a large enough effect; inconclusive means small, poorly fitted or top-dose-only effect, or another doubt; inactive means no such curve, though single readings can be large or run the other way; further: potency means the concentration at half of the fitted maximal effect; on the % scale 0 is the no-effect control and ±100 the full control effect
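P. falciparum expressing integrated firefly luciferase, in erythrocytes at 2% hematocrit, 0.05% parasitemia, incubated with compounds 96 h at 37 C, 5% CO2. Growth inhibition read as loss of luminescence; two-generation exposure targets delayed-death apicoplast inhibitors.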
SARS PLpro yeast = inhibitors of SARS-CoV papain-like protease in yeast; AID 485353; hit rate 0.19% among 330,000; Potency, µM (titrated, usually from 32.9 µM), inactives show top-dose activity, positive = growth rescue, actives largely listed as activators; S. cerevisiae expressing SARS-CoV PLpro, growth rescue; further: potency means the concentration at half of the fitted maximal effect; 0% is about no effect; nearly all actives have a fitted effect of over 55% in size
Pf growth 48h = inhibits P. falciparum growth in the first generation, 48 h. hit rate 5.9% among 310,000. Potency, µM (series often up to 28.7 µM), without a hit: top-dose activity change, negative = inhibition, actives largely listed as inhibitors. P. falciparum luciferase growth in erythrocytes, 48 h. AID 504832; active means well fitted inhibition curve with a large enough effect; inconclusive means small, poorly fitted or top-dose-only effect, or another doubt; inactive means no such curve, though single readings can be large or run the other way; further: potency means the concentration at half of the fitted maximal effect; on the % scale 0 is the no-effect control and ±100 the full control effect
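Erythrocytes infected with P. falciparum carrying an integrated firefly luciferase reporter (2% hematocrit, 0.1% parasitemia final) were exposed to compounds in RPMI 1640 with 0.5% Albumax at 37 C, 5% CO2. Growth inhibition was scored as reduced luminescence.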
Shiga toxin inh = blocks Shiga toxin action in Vero cells. hit rate 9.2% among 290,000. Vero cells, Shiga toxin protein synthesis inhibition reporter. inhibition, % at 38.7 µM; in the data active means inhibition mostly above about 28%, no sharp cut-off; inactive means mostly below about 43%; further: 0% is about no effect
CHX counter = affects cycloheximide protein synthesis inhibition readout, counter-screen; cell reporter, cycloheximide protein synthesis inhibition counterscreen; max response, %; hit rate 12% among 300,000; AID 2314; in the data active means max response mostly above about 13%, no sharp cut-off; inactive means mostly below about 14%; further: read at 38.3 µM for the half of the compounds with a filed dose; 0% is about no effect
Numbers without * were called inactive; u = inconclusive; x = not tested or not shown; ! = a repeat was not active; [ ] = dose if it differs, or a comment. Hits are enriched below; roughly 21% of the tested compounds scored in any of these assays. Unless noted, the call rests on the fitted dose curve.

SMILES | NS1 function inh | Pf growth 96h | SARS PLpro yeast | Pf growth 48h | Shiga toxin inh | CHX counter
Cc1cc(NCCCn2ccnc2)n2nc(C)c(-c3ccccc3)c2n1 | -3% | 12µM* | 4% | x | 33 | 44*
CCN(CC)C(=O)COc1ccc(-c2nnc(N3CCCCC3)c3ccccc23)cc1 | -30% | 2% | 5% | u | -12 | -3
COc1ccc(CCn2c(C(C)C)nc3c(c(=O)c4ccccc4n3C)c2=O)cc1 | 5% | 1.9µM* | 5% | 12µM* | -8 | -5
O=C(/C=C/c1ccc2c(c1)OCO2)Nc1nc2ccc(F)cc2s1 | 0% | 57% | 1% | 81% | 63* | 22*
CN(c1ccccc1C(=O)Nc1ccccc1-c1ccccc1)S(C)(=O)=O | -3% | 14% | -2% | 1% | -8 | -4
CCOC(=O)CSc1nc(Cc2ccccc2)nc2ccccc12 | -30% | 15% | -1% | -20% | -9 | -2
Cc1cc2oc(=O)cc(CSc3nnc(-c4cccs4)o3)c2cc1C(C)C | u | u | -9% | 8.3µM* | 4 | 11*
CN(C)C(=O)c1ccc(NC(=O)c2ccc(-c3ccc(Cl)cc3)o2)cc1 | x | u | -11% | 4% | x | x
Nc1ccc2nc(CCCCc3nc4ccccc4[nH]3)[nH]c2c1 | -7% | u | -3% | u | -5 | -3
Cc1ccc(CN2CCCN(Cc3ccccc3C)S2(=O)=O)cc1 | -6% | 44% | -5% | 38% | -4 | 2
CCOC(=O)N1CCC(NC(=O)CCC(=O)N2CC(C)Oc3ccc(Cl)cc32)CC1 (stereo not given) | -5% | 14% | -2% | -23% | -1 | 3
CCOC(=O)C1OC1C(=O)N[C@@H](CC(C)C)C(=O)NCCC(C)C (stereo not given in full) | x | x | x | x | -2 | -5
S=C(NCc1cccnc1)Nc1cccc(Cl)c1 | -13% | u | 3% | u | -2 | 1
O=C(NC1CCCCC1)c1cc(-c2ccc(F)cc2)on1 | 8% | -27% | 2% | 75% | 36 | 12*
OCCC1CN(Cc2cccc3c2OCO3)CCN1Cc1ccccc1 (stereo not given) | 2% | u | 0% | 7% | 13 | 1
CCOC(=O)c1c(NC(=O)C(F)(OC)C(F)(F)F)sc(C(=O)N2CCCCC2)c1C (stereo not given) | -60% | 44% | -19% | 12µM* | -11 | -3
CC(=O)c1c[nH]c(C(=O)NCc2ccccc2Cl)c1 | 2% | 14% | 4% | -2% | -17 | -2
CCn1cc(C2Nc3ccccc3C(=O)N2O)c(C)n1 (stereo not given) | u | -13% | -6% | 47% | 44* | 12*
CCc1cc2cc(C(=O)Nc3ccccc3F)sc2s1 | 4% | 9.3µM* | -3% | 204% | 97* | 30*
CC(Oc1ccccc1)C(=O)Nc1nc2c(s1)C(=O)CC(C)(C)C2 (stereo not given) | -2% | -18% | 4% | 22% | -6 | -2
CC(C)C(=O)Nc1ccc(N2CCN(c3ccc(F)cc3)CC2)cc1 | x | 3% | 0% | 37% | -2 | 0
CCc1ccc(NC(=S)N2CCN(C)CC2)cc1 | 0% | -3% | -6% | 61% | 61 | 25*
COc1ccc(C2(CNC(=O)c3ccc(OCC(C)C)cc3)CCOCC2)cc1 | -2% | u | -26% | u | -30 | -2
Cc1ccc(S(=O)(=O)N2CCN(Cc3cc(C(C)C)ccc3O)CC2)cc1 | -33% | 10µM* | -12% | 10µM* | -8 | -2
CCN(CC(=O)Nc1ccc(Cl)c(C(F)(F)F)c1)CC(=O)NC1CCS(=O)(=O)C1 (stereo not given) | x | 11% | 0% | -13% | -9 | -3
SMILES | NS1 function inh | Pf growth 96h | SARS PLpro yeast | Pf growth 48h | Shiga toxin inh | CHX counter
CCc1cc(C(=O)NNC(=O)CCl)sc1C | x | 1.5µM* | u | 1µM* | -3 | 20
CCc1ccc(Cn2nnc(C(=O)Nc3ccc(OC)cc3OC)c2N)cc1 | 2% | 7.4µM* | -3% | x | 18 | -2
CC[C@H](C)[C@H](NC(=O)[C@H](CC(=O)O)NC(=O)[C@H](CC(C)C)NC(=O)[C@H](Cc1cnc[nH]1)NC(=O)[C@H](C)NC(=O)[C@H](Cc1ccccc1)NC(=O)[C@H](Cc1ccc(O)cc1)NC(=O)[C@@H](NC(=O)[C@H](C)NC(=O)[C@H](CCC(=O)O)NC(=O)[C@H](CCC(=O)O)NC(=O)[C@H](CC(=O)O)NC(=O)CCC(=O)O)C(C)C)C(=O)N[C@H](C(=O)N[C@@H](Cc1c[nH]c2ccccc12)C(=O)O)[C@@H](C)CC | x | x | x | x | -8 | -2
NS(=O)(=O)c1ccc(-c2ccc(/C=N/NC(=O)c3ccc([N+](=O)[O-])cc3)o2)cc1 | -1% | 54% | 1% | 53% | -7 | -3
CC1CCN(C(=O)CSc2nc3c(cnn3-c3ccccc3)c(=O)[nH]2)CC1 | 18% | u | 4% | x | 14 | -3
Cc1cc(N2C(=O)C(=O)/C(=C(/O)c3ccc(F)cc3)C2c2cccc(Br)c2)no1 (stereo not given) | 17% | -8% | 0% | 10% | -3 | 1
Cc1cc(C)n(-c2cccc(Cl)c2C#N)n1 | -6% | 17% | -4% | 5% | -10 | 3
O=C(NCCN1CCOCC1)c1cc(-c2ccccc2Cl)nc2ccccc12 | -1% | 9.3µM* | -3% | -10% | -5 | -1
COc1ccc(NC(=O)c2ccc([N+](=O)[O-])cc2[N+](=O)[O-])c(OC)c1 | x | 10% | -2% | 9% | -17 | 2
CC(=O)c1ccc(N2CCCCCC2)c(F)c1 | -23% | u | -1% | 23% | 29 | 13
CN1[C@@H]2CC[C@H]1CC(OC(=O)[C@@H](O)c1ccccc1)C2 (stereo not given in full) | -3% | -20% | x | -15% | x | x
COCc1nnc(NC(=O)CSCc2ccccc2)s1 | -3% | 32% | 1% | 34% | 2 | 3
CCOC(=O)CC1CCCCN1Cc1cn[nH]c1-c1ccc(F)cc1F (stereo not given) | -1% | -7% | 0% | 13% | -12 | 0
COc1cc2c(cc1OC)CN(c1ccc([N+](=O)[O-])cc1C#N)CC2 | 6% | 15µM* | -21% | -7% | -11 | 9
CCOC(=O)N1CCc2c(sc(NC(=O)Cc3ccccc3)c2C(=O)c2ccc(OC)cc2)C1 | -4% | u | 1% | 5.2µM* | -18 | -2
O=C(c1ccc(OC2CCN(CCc3ccccc3)CC2)cc1)N1CCC(CO)CC1 | 8% | u | 5% | -28% | -10 | -4
COc1ccc(-c2csc(N(CCCN(C)C)C(=O)c3ccc(C)cc3)n2)cc1 | 5% | u | -1% | 8.3µM* | -5 | -4
CN(C(=O)c1cccc(N2C(=O)C3C4C=CC(C4)C3C2=O)c1)C1CCCCC1 (stereo not given) | 8% | 21% | -1% | -9% | -3 | -1
CCCc1cc(=O)[nH]c(SCc2csc(-c3ccccc3)n2)n1 | -9% | 41% | -28% | 29% | 4 | 14
Cc1ccccc1Sc1ncnc2onc(C)c12 | 0% | 8.3µM* | -6% | x | -22 | 1
O=C(O)c1ccc(N2N=C(c3ccccc3)CC2c2ccccc2)cc1 (stereo not given) | -36% | 6% | -22% | 214% | 57* | 14*
NC(=O)CC(NC(=O)c1ccccc1)c1ccc(N2CCN(c3ccccc3)CC2)c([N+](=O)[O-])c1 (stereo not given) | 21% | 15µM* | -14% | -18% | -4 | -3
CCOc1ccc(C(=O)COC(=O)c2cccc(-n3cnnn3)c2)cc1 | -5% | 45% | 7% | 102% | 51* | 56*
